# Measurements as given in PubChem BioAssay AID1159580 (chemical genetic matrix, 2015).
# The campaign covered roughly 5,500 compounds. About 2,000 (36%) were called active. Roughly 18% stayed inconclusive and do not appear here. The list shows a part of the results. Unmarked numbers belong to inactive results. Rule as the data show it: active = normalized growth mostly below about 0.91 (no sharp cut-off); inconclusive = no clear call, values can overlap the other calls; inactive = mostly above about 0.92.
# Assay: chemical genetic growth profiling, strain panel (AID 1159580);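 also: tested at 20 µM; growth read once vehicle control cultures reached saturation at 30 °C; 1 = growth at the plate median or of vehicle wells; lower values mean less growth of the strain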
# Settings: S. cerevisiae deletion strains, growth OD
structure (smiles),measurement,setting,value
N/C(=N/OC(=O)c1ccccc1Cl)c1ccc2nonc2c1,normalized growth,"locus YAR019C, strain CDC15, hits give low values",0.967
same,normalized growth,"locus YBL105C, strain PKC1, hits give low values",0.963
same,normalized growth,"locus YBR135W, strain CKS1, hits give low values",0.962
same,normalized growth,"locus YBR136W, strain MEC1, hits give low values",0.966
same,normalized growth,"locus YBR160W, strain CDC28, hits give low values",0.959
same,normalized growth,"locus YDL017W, strain CDC7, hits give low values",0.968
same,normalized growth,"locus YDL028C, strain MPS1, hits give low values",0.964
same,normalized growth,"locus YDL101C, strain DUN1, hits give low values",0.977
same,normalized growth,"locus YDL108W, strain KIN28, hits give low values",0.973
same,normalized growth,"locus YDL132W, strain cdc53, hits give low values",0.958
same,normalized growth,"locus YDL214C, strain PRR2, hits give low values",0.978
same,normalized growth,"locus YDR052C, strain DBF4, hits give low values",0.976
same,normalized growth,"locus YDR054C, strain cdc34, hits give low values",0.95
same,normalized growth,"locus YDR226W, strain ADK1, hits give low values",0.975
same,normalized growth,"locus YDR477W, strain SNF1, hits give low values",0.989
same,normalized growth,"locus YER123W, strain YCK3, hits give low values",0.977
same,normalized growth,"locus YER133W, strain GLC7, hits give low values",0.961
same,normalized growth,"locus YFL009W, strain cdc4, hits give low values",0.965
same,normalized growth,"locus YFL029C, strain CAK1, hits give low values",0.963
same,normalized growth,"locus YFR003C, strain YPI1, hits give low values",0.972
same,normalized growth,"locus YFR019W, strain FAB1, hits give low values",0.956
same,normalized growth,"locus YFR028C, strain CDC14, hits give low values",0.977
same,normalized growth,"locus YGR040W, strain KSS1, hits give low values",0.976
same,normalized growth,"locus YGR052W, strain FMP48, hits give low values",1.05
same,normalized growth,"locus YGR092W, strain DBF2, hits give low values",0.847
same,normalized growth,"locus YHR030C, strain SLT2, hits give low values",0.825 (active)
same,normalized growth,"locus YHR079C, strain IRE1, hits give low values",0.963
same,normalized growth,"locus YHR082C, strain KSP1, hits give low values",1.01
same,normalized growth,"locus YHR205W, strain SCH9, hits give low values",0.971
same,normalized growth,"locus YIL147C, strain SLN1, hits give low values",0.96
same,normalized growth,"locus YJL095W, strain BCK1, hits give low values",0.904
same,normalized growth,"locus YJL128C, strain PBS2, hits give low values",0.985
same,normalized growth,"locus YJL157C, strain FAR1, hits give low values",0.977
same,normalized growth,"locus YJR016C, strain ILV3, hits give low values",0.966
same,normalized growth,"locus YJR066W, strain TOR1 (second series), hits give low values",0.915
same,normalized growth,"locus YJR066W, strain TOR1, hits give low values",0.947
same,normalized growth,"locus YKL048C, strain ELM1, hits give low values",0.985
same,normalized growth,"locus YKL067W, strain YNK1, hits give low values",0.986
same,normalized growth,"locus YKL101W, strain HSL1, hits give low values",0.991
same,normalized growth,"locus YKL193C, strain SDS22, hits give low values",0.965
same,normalized growth,"locus YKL203C, strain TOR2, hits give low values",1.01
same,normalized growth,"locus YLR113W, strain HOG1, hits give low values",0.96
same,normalized growth,"locus YLR133W, strain CKI1, hits give low values",0.994
same,normalized growth,"locus YLR403W, strain SFP1, hits give low values",0.96
same,normalized growth,"locus YML070W, strain DAK1, hits give low values",0.99
same,normalized growth,"locus YMR001C, strain CDC5, hits give low values",0.97
same,normalized growth,"locus YMR205C, strain PFK2 (second series), hits give low values",0.984
same,normalized growth,"locus YMR277W, strain FCP1, hits give low values",0.963
same,normalized growth,"locus YNL006W, strain LST8, hits give low values",0.974
same,normalized growth,"locus YNL020C, strain ARK1, hits give low values",0.98
same,normalized growth,"locus YNL161W, strain CBK1, hits give low values",0.973
same,normalized growth,"locus YNL183C, strain NPR1, hits give low values",0.955
same,normalized growth,"locus YNL207W, strain RIO2, hits give low values",0.964
same,normalized growth,"locus YNL222W, strain SSU72, hits give low values",0.968
same,normalized growth,"locus YNL307C, strain MCK1 (second series), hits give low values",0.982
same,normalized growth,"locus YOL078W, strain AVO1, hits give low values",0.972
same,normalized growth,"locus YOL136C, strain PFK27, hits give low values",0.983
same,normalized growth,"locus YOR061W, strain CKA2, hits give low values",0.985
same,normalized growth,"locus YOR119C, strain RIO1, hits give low values",1.07
same,normalized growth,"locus YOR231W, strain MKK1, hits give low values",0.96
same,normalized growth,"locus YOR329C, strain SCD5, hits give low values",0.97
same,normalized growth,"locus YPL031C, strain PHO85, hits give low values",0.966
same,normalized growth,"locus YPL153C, strain RAD53, hits give low values",0.959
same,normalized growth,"locus YPL204W, strain HRR25, hits give low values",0.95
same,normalized growth,"locus YPL209C, strain IPL1, hits give low values",0.968
same,normalized growth,"locus YPL256C, strain CLN2, hits give low values",0.963
same,normalized growth,"locus YPR025C, strain CCL1, hits give low values",0.962
same,normalized growth,"locus YPR106W, strain ISR1, hits give low values",0.981
same,normalized growth,"locus YPR111W, strain DBF20, hits give low values",0.974
same,normalized growth,"strain NNK1, hits give low values",0.98
same,normalized growth,"strain TSCII, hits give low values",0.962
